Where “and” joins values, the source holds several entries; their conditions need not be identical. Equal entries are not always repeated. The campaign covered roughly 5,500 compounds. About 2,000 (36%) were called active. Another 18% or so got no clear call; they are omitted. Cut-off read from the data, not from the text of the source: active = normalized growth mostly below about 0.91 (no sharp cut-off); inconclusive = no clear call, values can overlap the other calls; inactive = mostly above about 0.92. The list shows a part of the results.
Assay: chemical genetic growth profiling, strain panel (AID 1159580);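 note: tested at 20 µM; growth read once vehicle control cultures reached saturation at 30 °C; 1 = growth at the plate median or of vehicle wells; lower values mean less growth of the strain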
Settings: S. cerevisiae deletion strains, growth OD
[1] = locus YGR078C, strain PAC10, active compounds read low
[2] = locus YJR075W, strain HOC1, active compounds read low
[3] = locus YPL241C, strain CIN2, active compounds read low

Measured: normalized growth

CC[C@H](/C=C/C(C)C1CCC2C3CCC4=CC(=O)CC[C@]4(C)C3CC[C@]12C)C(C)C (stereo not given in full)
inactive: locus YBR021W, strain FUR4, active compounds read low 1.01 | locus YBR229C, strain ROT2, active compounds read low 1 | locus YCL029C, strain bik1, active compounds read low 1.02 | locus YDL035C, strain GPR1, active compounds read low 1.02 | locus YDL074C, strain BRE1, active compounds read low 1.02 | locus YDL101C, strain DUN1, active compounds read low 1.01 | locus YDL134C, strain PPH21, active compounds read low 1.03 | locus YDL185W, strain tfp1, active compounds read low 1.01 | locus YDL192W, strain arf1, active compounds read low 1 | locus YDR101C, strain arx1, active compounds read low 1.01 | locus YDR162C, strain NBP2, active compounds read low 1.03 | locus YDR318W, strain mcm21, active compounds read low 1 | locus YDR388W, active compounds read low 1.01 | locus YDR502C, strain sam2, active compounds read low 1.02 | locus YEL061C, strain CIN8, active compounds read low 1 | locus YER110C, active compounds read low 1 | locus YER155C, strain BEM2, active compounds read low 1.01 | locus YER167W, strain BCK2, active compounds read low 1.02 | locus YGL078C, strain dbp3, active compounds read low 1.01 | locus YGL086W, strain mad1, active compounds read low 0.997 | locus YGL248W, strain PDE1, active compounds read low 1.02 | [1] 1.03 | locus YGR135W, strain pre9, active compounds read low 1 | locus YGR252W, strain gcn5, active compounds read low 1.01 | locus YHR030C, strain SLT2, active compounds read low 1.01 and 1.1 | locus YHR079C, strain IRE1 (second series), active compounds read low 0.991 | locus YHR079C, strain IRE1, active compounds read low 1.07 | locus YHR094C, strain hxt1, active compounds read low 0.99 | locus YHR129C, strain ARP1, active compounds read low 1.01 | locus YHR200W, strain rpn10, active compounds read low 1 | locus YIL066C, strain RNR3, active compounds read low 1.03 | locus YIL073C, strain SPO22, active compounds read low 1.05 | locus YIL125W, strain kgd1, active compounds read low 1.01 | locus YIR030C, strain dcg1, active compounds read low 1 | locus YJL095W, strain BCK1, active compounds read low 1.02 and 1.05 | locus YJL134W, strain LCB3, active compounds read low 1.01 | locus YJL168C, strain set2, active compounds read low 1 | locus YJL187C, strain SWE1 (second series), active compounds read low 1.02 | locus YJR043C, strain POL32, active compounds read low 1.03 | locus YJR066W, strain TOR1, active compounds read low 0.985 | [2] 1.02 | locus YKL009W, strain mrt4, active compounds read low 1.04 | locus YKL068W, active compounds read low 1.01 | locus YKL085W, strain MDH1 (second series), active compounds read low 1.01 | locus YKL085W, strain MDH1, active compounds read low 1.01 | locus YKL190W, strain CNB1, active compounds read low 1.01 | locus YKR001C, strain vps1, active compounds read low 1.02 | locus YLR039C, strain RIC1, active compounds read low 1.07 | locus YLR058C, strain SHM2, active compounds read low 1.01 | locus YLR102C, strain apc9, active compounds read low 0.999 | locus YLR113W, strain HOG1, active compounds read low 1.04 | locus YLR262C, strain YPT6, active compounds read low 1.06 | locus YLR268W, strain sec22, active compounds read low 1.02 | locus YLR330W, strain CHS5, active compounds read low 1.01 | locus YLR342W, strain FKS1 (second series), active compounds read low 0.996 | locus YLR371W, strain rom2, active compounds read low 1.02 | locus YLR418C, strain cdc73, active compounds read low 1.01 | locus YML016C, strain PPZ1, active compounds read low 1 | locus YML032C, strain rad52, active compounds read low 1.01 | locus YML124C, strain tub3, active compounds read low 1 | locus YMR078C, strain ctf18, active compounds read low 1 | locus YMR223W, strain ubp8, active compounds read low 1.01 | locus YMR263W, strain SAP30, active compounds read low 1.01 | locus YMR307W, strain GAS1, active compounds read low 1.04 | locus YNL067W, strain RPL9B, active compounds read low 1.02 | locus YNL153C, strain GIM3, active compounds read low 1.01 | locus YNL183C, strain NPR1, active compounds read low 0.996 | locus YNL233W, strain BNI4, active compounds read low 1.02 | locus YNL250W, strain rad50, active compounds read low 1 | locus YNL271C, strain bni1, active compounds read low 1.01 | locus YNL298W, strain CLA4, active compounds read low 1 | locus YNL307C, strain MCK1, active compounds read low 1.01 | locus YNL322C, strain KRE1, active compounds read low 1.02 | locus YNR052C, strain pop2, active compounds read low 1.01 | locus YOL006C, strain TOP1, active compounds read low 1.13 | locus YOL012C, strain htz1 1.25 | locus YOL147C, strain pex11, active compounds read low 1 | locus YOR061W, strain CKA2, active compounds read low 1.01 | locus YOR069W, strain VPS5, active compounds read low 1.01 | locus YOR136W, strain idh2, active compounds read low 1 | locus YOR144C, strain elg1, active compounds read low 0.994 | locus YOR184W, strain ser1, active compounds read low 0.999 | locus YOR231W, strain MKK1, active compounds read low 1.08 | locus YOR316C, strain cot1, active compounds read low 1 | locus YPL055C, strain LGE1, active compounds read low 1.04 | [3] 1.01 | locus YPL256C, strain CLN2, active compounds read low 1.03 | locus YPR119W, strain clb2, active compounds read low 1 | locus YPR141C, strain kar3, active compounds read low 1.01 | locus YPR163C, strain tif3, active compounds read low 1.01 | locus YPR167C, strain met16, active compounds read low 1.03 | strain wtn01, active compounds read low 0.992

C[C@]12CCC(=O)C=C1CC[C@@H]1[C@@H]2CC[C@]2(C)C(=O)CC[C@@H]12
inactive: locus YAL040C, strain CLN3, active compounds read low 1.01 | locus YCL061C, strain MRC1 (second series), active compounds read low 0.994 | locus YDR150W, strain NUM1, active compounds read low 0.988 | locus YDR363W, strain ESC2, active compounds read low 0.999 | locus YER002W, strain NOP16, active compounds read low 0.99 | [1] 0.987 | [2] 0.991 | locus YNL128W, strain TEP1, active compounds read low 0.996 | locus YNL175C, strain NOP13, active compounds read low 0.997 | locus YNL197C, strain WHI3, active compounds read low 0.997 | locus YNL224C, strain SQS1, active compounds read low 1.01 | locus YOR083W, strain WHI5 (second series), active compounds read low 0.924 | [3] 0.997

— PubChem BioAssay AID1159580 (chemical genetic matrix, 2015)
